Assay outcomes from PubChem BioAssay.
Marburg entry inh – blocks Marburg virus binding to or entry into cells; Marburg virus pseudotyped entry inhibition, cell reporter; Potency, µM (highest dose often 37.8 µM), for inactives: top-dose activity change, negative = inhibition, most hits filed as inhibitors; actives 1.8% (n = 300,000); AID 540276; calls by dose curve; tested in HEK293 cells; further: potency means the concentration at half of the fitted maximal effect; on the % scale 0 is the no-effect control and ±100 the full control effect
SARS PLP yeast – blocks SARS-CoV papain-like protease in a yeast assay; S. cerevisiae expressing SARS-CoV PLpro, growth rescue; Potency, µM (doses to about 32.9 µM), without a hit: top-dose activity, positive = growth rescue, usual class: activators; actives 0.19% (n = 330,000); AID 485353; calls by dose curve; further: potency means the concentration at half of the fitted maximal effect; 0% is about no effect; nearly all actives have a fitted effect of over 55% in size
HCV inh – inhibitors of hepatitis C virus infection | Huh7.5.1 HCVcc-Cre infection, luciferase reporter, 44 h | Potency, µM (top dose mostly 41.8 µM), for the others: at the top dose activity change, negative = inhibition, usual class: inhibitors | actives 3.4% (n = 340,000); active means well fitted inhibition curve with a large enough effect; inconclusive means small, poorly fitted or top-dose-only effect, or another doubt; inactive means no such curve, though single readings can be large or run the other way; further: potency means the concentration at half of the fitted maximal effect; on the % scale 0 is the no-effect control and ±100 the full control effect
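Infectious HCV cell culture screen: compound-treated cells (1,000/well, pre-plated 4 h) are infected with HCVcc-Cre at roughly 0.5 moi and grown 44 h. Infection is quantified by luciferase signal after 15 min substrate incubation at room temperature.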
FMDV inh – foot and mouth disease virus antiviral activity; FMDV antiviral cell-based qHTS; Potency, µM (series often up to 57.9 µM), for the others: at the top dose activity change, negative = inhibition, most hits filed as inhibitors; actives 1.2% (n = 410,000); AID 1159524; calls by dose curve; tested in HEK293T cells; further: read-out not given here; potency means the concentration at half of the fitted maximal effect; on the % scale 0 is the no-effect control and ±100 the full control effect; nearly all actives have a fitted effect of over 45% in size
LASV entry inh – Lassa virus entry inhibition. Lassa virus pseudotype entry inhibition, cell reporter. Potency, µM (titrated, usually from 37.9 µM), for the others: at the top dose activity change, negative = inhibition, hits mostly inhibitors. actives 1.2% (n = 300,000). AID 540256; calls by dose curve; tested in HEK293 cells; further: potency means the concentration at half of the fitted maximal effect; on the % scale 0 is the no-effect control and ±100 the full control effect; nearly all actives have a fitted effect of over 50% in size
HCMV antiviral – blocks human cytomegalovirus replication | HFF cells, HCMV-luciferase reporter, 72 h; hits give low values | activity change, negative = inhibition, % at 57.5 µM | actives 4.5% (n = 410,000); in the data active means activity change below about -60%; inconclusive means no clear call, values can overlap the other calls; inactive means above about -39%; further: on the % scale 0 is the no-effect control and ±100 the full control effect
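HFF cells seeded 16 h at 37C, treated with compounds, infected with luciferase-reporter HCMV at MOI 1 PFU/cell; luciferase read at 72 h post infection, normalized to buffer-only and Salinomycin controls.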
* = called active by the depositor; ? = inconclusive; / = not tested or not shown; [ ] = dose if it differs, or a comment. Sampled rows, rich in hits. Any-hit rate of the full collection: about 8%.

SMILES	Marburg entry inh	SARS PLP yeast	HCV inh	FMDV inh	LASV entry inh	HCMV antiviral
Cc1cc(C)c(NC(=S)N2CCC(N(C)CC3CCCO3)CC2)c(C)c1 (stereo not given)	18%	6%	10%	-14%	11%	-72*
CCc1ccccc1NC(=O)c1cc([N+](=O)[O-])ccc1N1CCOCC1	-26%[46.1 µM]	0%	-6%	-3%	4%[46.1 µM]	10
COc1ccccc1CNC(=O)c1ccc(Cn2c(SCc3ccccc3)nc3cccnc32)cc1	/	/	/	9%	7%[46.1 µM]	-17
COc1ccc(CNC(=O)c2sccc2-c2ccccc2)cc1OC	/	-1%	-30%	?	/	-71*
COc1ccc(C(CNC(=O)C(C)c2ccc3cc(OC)ccc3c2)N(C)C)cc1 (stereo not given)	?	-2%	-23%	18%	?	11
CN(c1ccccc1)S(=O)(=O)c1cccc(NC(=O)c2cccc(C#N)c2)c1	/	-3%	10µM*	25µM*	/	0
COCc1nc2oc3ccc(C)cc3c(=O)c2cc1C(=O)OC	?	0%	-8%	-10%	?	-71*
Cc1ccc(Cc2c(-c3cccc(Cl)c3)nc3ccc(Br)cn23)cc1	/	/	/	29%	/	30
O=C1C=C(c2c(O)ccc3ccccc23)c2ccccc2C1=O	?	/	?	22µM*	6.3µM*	-97*
O=C(c1ccc([N+](=O)[O-])cc1)N1CCc2ccccc2C1	3%[46.1 µM]	?	9%	5%	7%	-68*
CCOC(=O)N1CCN(C(=O)C2c3cc(OC)c(OC)cc3C(=O)N3CCc4ccccc4C23)CC1 (stereo not given)	-3%	8%	2%	-19%	-11%	-4
C=C1CCC[C@]2(C)C[C@H]3OC(=O)C(CNC(C)CCCC(C)C)[C@H]3CC12 (stereo not given in full)	?	-2%	?	-19%	?	-68*
O=C(NC1CCCCC1)c1cccc(OCc2ccccc2)c1	-24%[46.1 µM]	-5%	14µM*	-13%	-23%[46.1 µM]	?
CCNC(=S)N/N=C1\CCCCc2ccccc21	1%	-30%	-5%	-23%	-23%	26
COc1ccc(OCC(=O)Nc2cccc(-c3nc4ccccc4s3)c2C)cc1	-18%[46.1 µM]	/	/	?	-24%[46.1 µM]	-26
O=C(O)C[C@H]1c2cc(C(F)(F)F)ccc2S(=O)(=O)N1C1CCN(Cc2ccccc2)CC1	/	/	21%	-11%	/	0
Cc1cc(C(=O)CSc2nnnn2-c2ccc(O)cc2)c(C)n1Cc1ccc2c(c1)OCO2	13%	3%	?	?	?	-5
Cc1oc(-c2ccccc2Cl)nc1CSCC(=O)NC1CCCC1	-13%[46.1 µM]	-14%	-12%	-14%	-13%	-75*
O=C(c1ccc(CSc2nc3ccncc3n2Cc2ccccc2)cc1)N1CCCCCC1	26%[46.1 µM]	/	/	-5%	-2%[46.1 µM]	14
Fc1ccccc1CNc1nc(-c2cccnc2)nc2ccccc12	?	-4%	35µM*	3%	?	12
CC(Sc1ncc(S(=O)(=O)c2ccc(C(C)C)cc2)c(N)n1)C(=O)Nc1ccccc1 (stereo not given)	/	/	/	?	?	-74*
Cn1nc(-c2ccccc2)nc1-c1ccccc1	/	-8%	0%	68%	/	15
CC(=O)c1c(C)[nH]c(C(=O)CSc2nnc(-c3cccs3)n2Cc2ccccc2)c1C	?	-6%	2.8µM*	-28%	?	-13
COc1ccc(Cl)cc1Nc1nc(N)c2ccccc2n1	?	1%	14µM*	9%	-24%[46.1 µM]	84
CCOCc1c(C(=O)Nc2ccc3nc(N4CCOCC4)sc3c2)oc2ccccc12	?	7%	?	20µM*	?	44
SMILES	Marburg entry inh	SARS PLP yeast	HCV inh	FMDV inh	LASV entry inh	HCMV antiviral
CCOc1ccc2nc3ccc4[nH]onc4c3c2c1	-7%	/	2.5µM*	/	-12%	?
O=C(N/N=C/c1ccc[nH]1)c1ccccc1O	-17%[14.2 µM]	1%	-11%	0%	-13%	-92*
COc1ccc(OC)c(NC(=O)C2CC(=O)N(CCc3ccc(F)cc3)C2)c1 (stereo not given)	-15%[46.1 µM]	/	6%	9%	2%	/
Cc1ccccc1-c1ccc(/C=C2/SC(N3CCOCC3)=NC2=O)o1	?	0%	?	-20%	13µM*	-17
CC(C(=O)Nc1c2c(cc3c1CCC3)CCC2)N1CCCC1 (stereo not given)	?	-6%	14%	-9%	?	-28
CC1(c2cc([N+](=O)[O-])cc([N+](=O)[O-])c2)CC(C)(C)N(C(=O)c2ccccc2)c2ccccc21 (stereo not given)	?	-29%	?	-24%	-4%	2
Cc1ccc(NC(=O)c2ccc3ncsc3c2)cc1S(=O)(=O)N(C)C	/	3%	/	/	/	133
Nc1nc2c(ncn2[C@@H]2O[C@H](CNS(=O)(=O)c3cccnc3)[C@@H](O)[C@H]2O)c(=O)[nH]1	/	/	/	-18%	/	30
Cc1cc(S(=O)(=O)Nc2ccc(C(=O)N3CCN(C(=O)c4ccco4)CC3)cc2)ccc1F	?	-13%	-25%	-18%	-24%	-20
CC(=NNC(=S)Nc1cccc(Cl)c1)c1ccccn1	0.2µM*	/	?	-9%	1.1µM*	-97*
CC(C)CN(CC(C)C)S(=O)(=O)c1ccc(C(=O)Nc2sc3c(c2C(N)=O)CCN(C(C)C)C3)cc1	/	/	/	0%	?	-82*
COc1ccc(CNCCC(c2ccc(F)cc2)c2ccc(OC)cc2)cc1 (stereo not given)	11µM*	27%	?	-10%	13µM*	-22
O=C(O)c1cccc(-c2noc(-c3cccc(Cl)c3)n2)c1	/	-2%	/	?	/	213
COc1cccc(OC)c1OCCCCCCN1CCN(C)CC1	/	2%	-18%	-13%	/	44
O=C(Nc1cccc(Cl)c1)Nc1cccc(C(=O)O)c1	?	-2%	14%	14µM*	?	61
COC(=O)c1ccc(N2CCN(C)CC2)c(NC(=O)c2sc3ccccc3c2Cl)c1	-3%[46.1 µM]	/	?	-19%	4%[46.1 µM]	-98*
O=S1(=O)c2ccc(Br)cc2-n2nncc2CN1Cc1ccc(C(F)(F)F)cc1	/	/	/	/	8%[46.1 µM]	/
Cc1nc2ccc3nc(NC(=O)C4COc5ccccc5O4)sc3c2s1 (stereo not given)	/	-6%	-6%	0%	/	18
CCOc1ccc(CCNC(=O)c2cc3c(=O)n(CC)c4ccccc4c3s2)cc1OCC	27%[46.1 µM]	/	/	0%	5%[46.1 µM]	2
COc1ccc(N(C)C(=O)c2cn(CC(C)C)c(=O)c3cc(OC)c(OC)cc23)c(OC)c1	/	4%	-15%	-24%	/	-1
COC(=O)CN1C(=O)[C@H]2[C@@H](c3ccc(C)o3)N3C(=O)CN(CC4CC4)C(=O)[C@@]3(Cc3ccccc3)[C@H]2C1=O	/	-1%	-10%	-6%	/	-93*
COc1ccc2[nH]c3c(c2c1)CCN1C(=O)C(CC(=O)NCc2ccco2)C[C@H](C(=O)N2CCCCC2)[C@@]31CCc1ccccc1 (stereo not given in full)	0%	-11%	0.56µM*	-4%	/	-34
CCc1ccc(/C=C/c2c([N+](=O)[O-])c(=O)n(C)c(=O)n2C)cc1	/	-1%	?	16µM*	/	-98*
COc1ccc(Nc2nc(-c3sc(N)nc3C)cs2)cc1	21%	-2%	?	-14%	1%	139
O=C(/C=C/c1ccccc1)NC(NC(=S)Nc1cccc(Cl)c1)C(Cl)(Cl)Cl (stereo not given)	?	-4%	?	-19%	9.2µM*	-75*
CCC(Cc1c(I)cc(I)c(N)c1I)C(=O)O (stereo not given)	/	/	1%	-15%	/	-25
